An excerpt weighted towards active compounds, which were near 21% of everything screened.
NS1 function inh = qHTS Assay for Inhibitors of Influenza NS1 Protein Function | 270,000 tested, 0.4% active | Potency, µM (titrated, usually from 46.1 µM); note: actives are rising curves; nearly all actives have a fitted effect of over 50% in size
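S. cerevisiae expressing influenza A NS1, grown in glucose, washed, then diluted 1:100 into pH 6.0 -URA galactose medium with 23 nl compound. Growth recovery read as OD600; NS1-free strain serves as control.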
Pf growth 48h = Primary qHTS for delayed death inhibitors of the malarial parasite plastid, 48 hour incubation | Potency, µM (top dose mostly 28.7 µM), usual class: inhibitors | 310,000 tested, 5.9% active | P. falciparum luciferase growth in erythrocytes, 48 h | AID 504832, 2011; active = well fitted inhibition curve with a large enough effect; inconclusive = small, poorly fitted or top-dose-only effect, or another doubt; inactive = no such curve, though single readings can be large or run the other way
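Growth was read as firefly luciferase luminescence after a 48 h, 37 C, 5% CO2 exposure of compounds to reporter-bearing P. falciparum cultures (0.1% parasitemia, 2% hematocrit final) in Albumax-supplemented RPMI 1640.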
CHX counter = Cycloheximide Counterscreen for Small Molecule Inhibitors of Shiga Toxin; max response, %; cell reporter, cycloheximide protein synthesis inhibition counterscreen; 300,000 tested, 12% active; in the data active = max response mostly above about 13%, no sharp cut-off; inactive = mostly below about 14%; note: read at 38.3 µM for the half of the compounds with a filed dose
Shiga inhibitor = A qHTS for Small Molecule Inhibitors of Shiga Toxin; Vero cells, Shiga toxin protein synthesis inhibition reporter; inhibition, % at 38.7 µM; 290,000 tested, 9.2% active; AID 2315, 2010; in the data active = inhibition mostly above about 28%, no sharp cut-off; inactive = mostly below about 43%
SARS PLP yeast = qHTS of Yeast-based Assay for SARS-CoV PLP; 330,000 tested, 0.19% active; AID 485353, 2010; Potency, µM (series often up to 32.9 µM), usual class: activators; S. cerevisiae expressing SARS-CoV PLpro, growth rescue; note: nearly all actives have a fitted effect of over 55% in size
Pf growth 96h = Primary qHTS for delayed death inhibitors of the malarial parasite plastid, 96 hour incubation. P. falciparum luciferase reporter growth, 96 h. Potency, µM (top dose mostly 28.7 µM), hits mostly inhibitors. 320,000 tested, 6.9% active. AID 504834, 2011; active = well fitted inhibition curve with a large enough effect; inconclusive = small, poorly fitted or top-dose-only effect, or another doubt; inactive = no such curve, though single readings can be large or run the other way
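Two-generation exposure (96 h) targets delayed-death phenotype. Reporter parasites carrying integrated firefly luciferase, in red cells at 2% hematocrit and 0.05% parasitemia final, kept at 37 C, 5% CO2; luminescence loss indicates inhibition.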
Hits are given with their value; [ ] = dose if it differs, or a comment. Unless noted, calls come from the whole dose curve.

O=C(CC(Nc1ccccc1Cl)C(=O)O)c1ccccc1 (stereo not drawn) was read as NS1 function inh inactive, Pf growth 48h inactive, CHX counter 68.2, Shiga inhibitor 90.7, SARS PLP yeast inactive and Pf growth 96h inactive.
`Cc1ccsc1/C=C/C1=Cc2c(sc(NC(=O)CSc3n[nH]c(N)n3)c2C#N)C(C)(C)C1` gave NS1 function inh inactive, CHX counter inactive, Shiga inhibitor inactive, SARS PLP yeast inactive and Pf growth 96h 8.3µM.
Cc1cc(C(=O)Nc2ccc(OCc3ccccc3)cc2)c(C)o1 was read as NS1 function inh inactive, Pf growth 48h inactive, CHX counter 24, Shiga inhibitor 81, SARS PLP yeast inactive and Pf growth 96h inactive.
Screening COc1cc2c(cc1OC)CN(C(=O)C1CCCN(C(=O)c3ccc(Cl)cc3)C1)CC2 (stereo not drawn) returned Pf growth 48h inconclusive, SARS PLP yeast inactive and Pf growth 96h inactive.
Screening COc1ccc(C(C(=O)NC(C)(C)C)N(C[C@H]2CC[C@@H]([C@@H]3CC[C@H](CO)O3)O2)C(=O)c2ccccc2)cc1 (stereo partly drawn) returned SARS PLP yeast inactive.
`COc1ccc(C(=O)NCCSc2ccccc2)cc1OC` gave NS1 function inh inactive, Pf growth 48h inactive, CHX counter 33, Shiga inhibitor 64, SARS PLP yeast inactive and Pf growth 96h inactive[5.75 µM].
`OCCOCCn1c(-c2ccccc2)nc(=S)c2c1CCCC2` gave NS1 function inh inactive, CHX counter inactive, Shiga inhibitor inactive, SARS PLP yeast inactive and Pf growth 96h 10.4µM.
For CC1=C(C(=O)OC2CCCCC2)C(c2ccccc2)NC(=O)N1 (stereo not drawn) the results were NS1 function inh inactive, Pf growth 48h inactive, CHX counter inactive, Shiga inhibitor inactive, SARS PLP yeast inactive and Pf growth 96h 9.3µM.
For CCOc1ccc(NC(=O)CN(c2ccc(OC)cc2)S(C)(=O)=O)cc1 the results were NS1 function inh inactive, Pf growth 48h inactive, CHX counter 97.7, Shiga inhibitor 121.2 and SARS PLP yeast inactive.
Clc1cccc(Cl)c1CSc1cc2c(nn1)-c1ccccc1CC2 was read as NS1 function inh inactive, Pf growth 48h inactive, CHX counter inactive, Shiga inhibitor inactive, SARS PLP yeast inactive and Pf growth 96h inactive.
O=C(COc1coc(CN2CCN(c3ccccc3)CC2)cc1=O)NC1CCCC1 was read as Pf growth 48h inconclusive, SARS PLP yeast inactive and Pf growth 96h inconclusive.
For COc1ccc(CCN2C(=O)C(O)=C(C(=O)c3ccco3)C2c2cccs2)cc1OC (stereo not drawn) the results were NS1 function inh inactive, Pf growth 48h inactive, CHX counter inactive, Shiga inhibitor inactive, SARS PLP yeast inactive and Pf growth 96h inactive.
For CCOC(=O)C(C)Sc1nc2c(c(-c3cccs3)c1C#N)CCC2 (stereo not drawn) the results were NS1 function inh inactive, Pf growth 48h inconclusive, CHX counter inactive, Shiga inhibitor inactive, SARS PLP yeast inactive and Pf growth 96h 10µM.
Screening CC(C(=O)Nc1ccc(C#N)cc1)N1CCN(C(=O)C2CC2)CC1 (stereo not drawn) returned Pf growth 48h inactive, SARS PLP yeast inactive and Pf growth 96h inactive.
`C[n+]1c(/C=C/c2ccc3c(c2)OCO3)ccc2ccccc21` gave Pf growth 48h inactive, CHX counter 51, Shiga inhibitor 95, SARS PLP yeast inactive and Pf growth 96h inactive.
For COc1cc(CCc2ccccc2)c(C(=O)O)c(O)c1C/C=C(/C)CCC=C(C)C the results were SARS PLP yeast inactive.
`CC(Sc1nnnn1C)C(=O)Nc1ccc(Oc2ccccc2)cc1` (stereo not drawn) gave NS1 function inh inactive, Pf growth 48h inactive, CHX counter inactive, Shiga inhibitor inactive, SARS PLP yeast inactive and Pf growth 96h inactive.
`Cc1nccc(-c2cc(-c3ccc(Cl)cc3Cl)no2)n1` gave NS1 function inh inactive, Pf growth 48h inactive, CHX counter 36.0, Shiga inhibitor 96.5, SARS PLP yeast inactive and Pf growth 96h inactive.
Screening O=C(Cc1ccc(Cl)c(Cl)c1)NNC(=S)NCC1CCCO1 (stereo not drawn) returned NS1 function inh inactive, Pf growth 48h inactive, CHX counter inactive, Shiga inhibitor inactive, SARS PLP yeast inactive and Pf growth 96h inconclusive.
`O=C(Nc1nnc(CC2=CCCCC2)s1)c1cccs1` gave NS1 function inh inactive, Pf growth 48h inactive, CHX counter 30, Shiga inhibitor 100 and SARS PLP yeast inactive.
For Cc1noc(C(=O)Nc2cccnc2)c1Cl the results were NS1 function inh inactive, CHX counter inactive, Shiga inhibitor inactive, SARS PLP yeast inactive and Pf growth 96h inactive.
`O=C(NCC1CCCO1)c1cc2cc(F)ccc2[nH]1` (stereo not drawn) gave NS1 function inh inactive, CHX counter 27, Shiga inhibitor 38, SARS PLP yeast inactive and Pf growth 96h inconclusive.
O=C(COC(=O)c1ccccc1)Nc1ccc(Cl)cn1 was read as Pf growth 48h inactive, CHX counter inactive, Shiga inhibitor inactive, SARS PLP yeast inactive and Pf growth 96h inactive.
Screening COc1ccc2nc(NCc3cccnc3)sc2c1 returned NS1 function inh inactive, Pf growth 48h inactive, CHX counter 22, Shiga inhibitor 49, SARS PLP yeast inactive and Pf growth 96h inconclusive.
O=C(NCC1CCCO1)c1ccc(CSCc2cccc(F)c2)o1 (stereo not drawn) was read as Pf growth 48h inactive, CHX counter inactive, Shiga inhibitor inactive, SARS PLP yeast inactive and Pf growth 96h inactive.
For O=C(CN1C2CCCC1CC(NC(=O)c1ccccc1)C2)Nc1ccccc1 (stereo not drawn) the results were NS1 function inh inactive, Pf growth 48h inconclusive, CHX counter inactive, Shiga inhibitor inactive, SARS PLP yeast inactive and Pf growth 96h 8.3µM.
`CCNC(=S)N(CCCO)Cc1cc2cc3c(cc2[nH]c1=O)OCCO3` gave NS1 function inh inactive, Pf growth 48h inactive, CHX counter inactive, Shiga inhibitor inactive, SARS PLP yeast inactive and Pf growth 96h inconclusive.
`COc1ccccc1CN1CC(C(=O)NCc2cc(F)ccc2C)CCC1=O` (stereo not drawn) gave NS1 function inh inactive, Pf growth 48h inconclusive, CHX counter 32, Shiga inhibitor 40, SARS PLP yeast inactive and Pf growth 96h inconclusive.
Screening S=C(NCCCc1ccccc1)Nc1ccccc1 returned NS1 function inh inactive, Pf growth 48h inconclusive, CHX counter 20, Shiga inhibitor inactive, SARS PLP yeast inactive and Pf growth 96h inactive.
Screening COC(=O)c1ccccc1NC(=O)COC(=O)c1ccc(C)c(NC(=O)c2ccco2)c1 returned NS1 function inh inactive, Pf growth 48h 2.33µM, CHX counter inactive, Shiga inhibitor inactive, SARS PLP yeast inactive and Pf growth 96h 2.33µM.
Screening Clc1cccc(OCCN2CCNCC2)c1 returned NS1 function inh inactive, Pf growth 48h inconclusive, CHX counter inactive, Shiga inhibitor inactive, SARS PLP yeast inactive and Pf growth 96h inactive.
CN(C)/C=N/c1ncc(C(=O)OC(C)(C)C)s1 was read as Pf growth 48h inactive, CHX counter 30, Shiga inhibitor 69, SARS PLP yeast inactive and Pf growth 96h inactive.
`O=C(Nc1cnc2ccccc2c1)c1ccncc1` gave NS1 function inh inactive, CHX counter 73, Shiga inhibitor 183, SARS PLP yeast inactive and Pf growth 96h inactive.
